Assay outcomes: PubChem BioAssay, National Center for Advancing Translational Sciences (NCATS)
This is a sample that favours compounds with a hit; in the whole collection about 2.5% have one here.
aSyn yeast inh: rescues yeast growth from alpha-synuclein toxicity; Potency, µM (titrated, usually from 46.1 µM), for inactives: top-dose growth rescue (activation), actives largely listed as activators; Yeast expressing alpha-synuclein, growth rescue, BacTiter-Glo, 24 h; AID 652106; 370,000 compounds, 0.14% hits; also: potency is read from the fitted curve at half-maximal effect; % of control where 0% means no effect; nearly all actives have a fitted effect of over 65% in size
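Screening used galactose-induced yeast with toxic alpha-synuclein levels, exposed to compound for 24 hr at 30 deg C. Cell growth, read with BacTiter-Glo luminescence, gave the measured signal.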
TDP43 rescue: inhibitors of TDP-43 toxicity in yeast. TDP-43 expressing yeast growth rescue, BacTiter-Glo, 24 h. Potency, µM (doses to about 46.1 µM), without a hit: top-dose growth rescue (activation), actives largely listed as activators. 410,000 compounds, 1.8% hits; also: potency is read from the fitted curve at half-maximal effect; % of control where 0% means no effect; nearly all actives have a fitted effect of over 50% in size
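Luminescence from BacTiter-Glo reports growth of TDP-43-expressing yeast after 24 hr at 30 deg C with compound. Cells were raffinose-pregrown to mid-log, then seeded in galactose medium at OD600=0.02.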
Anesthetic bind: candidate novel general anesthetic via apoferritin binding | apoferritin/1-aminoanthracene competitive binding, fluorescence | Potency, µM (series often up to 77.5 µM), inactives show top-dose activity change, negative = displacement, usual class: inhibitors | AID 485281 | 350,000 compounds, 0.074% hits | P02791; also: potency is read from the fitted curve at half-maximal effect; % is scaled to controls: 0 for no effect and ±100 for the full control effect; nearly all actives have a fitted effect of over 20% in size
Target sequence (P02791 2-175 limits assumed): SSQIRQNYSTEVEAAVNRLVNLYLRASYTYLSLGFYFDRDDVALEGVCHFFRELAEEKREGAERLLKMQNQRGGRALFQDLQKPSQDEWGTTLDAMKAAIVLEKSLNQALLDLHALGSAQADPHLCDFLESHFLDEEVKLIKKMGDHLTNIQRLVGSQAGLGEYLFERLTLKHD
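Horse-spleen apoferritin (10 uM) in 50% saturated 1-aminoanthracene in PBS was incubated 10 min at room temperature with compound. Fluorescence (ex 380, em 535 nm) was normalized to free and bound 1-AMA, with concentration-response fitted by a four-parameter Hill equation.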
Mito fusion yeast: inhibitors of mitochondrial division or activators of mitochondrial fusion; S. cerevisiae fusion-defective mutant growth rescue, CellTiterGlo 48 h; Potency, µM (series often up to 46.1 µM), for the others: top-dose growth rescue (activation), hits mostly activators; 320,000 compounds, 0.23% hits; AID 485298; also: potency is read from the fitted curve at half-maximal effect; % of control where 0% means no effect; nearly all actives have a fitted effect of over 45% in size
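Temperature-sensitive fusion-defective S. cerevisiae (e.g. fzo1-1, mgm1-5) were grown with compound in YPEG medium (3% ethanol, 3% glycerol) for 48 hours at 37C. Growth rescue was measured as viability by CellTiterGlo luminescence after 10 minutes at ambient.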
Akt phos inh: blocks phosphorylation of Akt | 360,000 compounds, 0.32% hits | activity change, % for hits at 50 µM | Neuro2A IGF-stimulated pAkt S473 HTRF, 20 min; active compounds read low; in the data active = activity change below about -80%; inconclusive = mostly about -51% to -80%; also: % is scaled to controls: 0 for no effect and ±100 for the full control effect
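Neuro2A cells (4,500/well, DMEM with 0.5% FBS) were treated with compound at a single 50 µM final concentration, stimulated with 6 nM IGF for 20 min at 37 °C, and lysed. Phospho-Akt Ser473 was read by HTRF as 665/615 ratio ×10^4.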
CCT modulator: changes cytosolic chaperonin activity; activity change, % (concentration not given with the values), hits read low; 360,000 compounds, 0.3% hits; AID 651819; purified chaperonin ATPase assay, HTRF ADP detection, 30 min; in the data active = activity change below about -30%; also: % is scaled to controls: 0 for no effect and ±100 for the full control effect
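TRiC (40 or 20 nM final, by batch activity) in 30 mM Tris pH 7.4, 100 mM KCl, 5 mM MgCl2, 1 mM DTT was treated with compound at 76 uM single dose, then 10 uM ATP, 30 min at 37 °C. ADP was read by HTRF Transcreener.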
An asterisk follows results filed as active; ! = not active in a repeat; [ ] = another dose, or the depositor's remark. Unless noted, calls follow the shape of the dose curve; as a rule, active = well fitted curve in the direction sought with a large enough effect; inconclusive = small, poorly fitted or top-dose-only effect, or another doubt; inactive = no such curve, though single readings can be large; an effect the other way counts as inactive or inconclusive.

Screening COc1cccc2c1C(=O)/C(=C\c1ccc(N(C)C)cc1)C2 returned aSyn yeast inh 1%.
Screening CCOc1cc(C2Nc3ccccc3C(=O)N2Cc2ccco2)ccc1OCc1ccccc1Cl (stereo not drawn) returned aSyn yeast inh 2%.
Cc1ccc(SCCNC(=S)Nc2cc(C)ccc2C)cc1 was read as aSyn yeast inh 4%, TDP43 rescue 14µM*, Anesthetic bind 10%, Mito fusion yeast 13%, Akt phos inh inactive and CCT modulator -1.
O=S(=O)(NC(=NC1CCCCC1)c1ccccc1F)c1ccccc1 was read as aSyn yeast inh 1%, TDP43 rescue 3%, Anesthetic bind -5%, Mito fusion yeast 0.63µM*, Akt phos inh inactive and CCT modulator 0.
For CC(CC(=O)Nc1ncc([N+](=O)[O-])s1)c1ccccc1 (stereo not drawn) the results were aSyn yeast inh -23%, TDP43 rescue inconclusive, Anesthetic bind 35µM*, Mito fusion yeast 10%, Akt phos inh inactive and CCT modulator 0.
For COc1ccc(-n2nc([N+](=O)[O-])c(=NCc3ccc4c(c3)OCO4)n2O)cc1 the results were aSyn yeast inh 20%, TDP43 rescue 13µM*, Anesthetic bind 1%, Mito fusion yeast 21%, Akt phos inh inactive and CCT modulator -2.
`O=C(O)c1ccccc1Nc1cccc(OCc2ccc3ccccc3n2)c1` gave aSyn yeast inh -4%, TDP43 rescue 12%, Mito fusion yeast 15µM*!, Akt phos inh inactive and CCT modulator -2.
Screening O=C1c2ccccc2C(=O)N1CCCc1c[nH]c2ccc(Cl)cc12 returned aSyn yeast inh 5%, TDP43 rescue 10µM*, Anesthetic bind -19%, Mito fusion yeast 18µM*, Akt phos inh inactive and CCT modulator -1.
`CCC1CCCCN1S(=O)(=O)c1ccc2c(c1)CCN2C(=O)C1CCC1` (stereo not drawn) gave aSyn yeast inh 8%, TDP43 rescue 35µM*, Anesthetic bind 45%, Mito fusion yeast -4%, Akt phos inh inactive and CCT modulator -4.
Screening C=CCNC(=O)/C(C#N)=C/c1ccccc1Cl returned aSyn yeast inh -1%, TDP43 rescue -76%, Anesthetic bind -9%, Mito fusion yeast 3%, Akt phos inh inactive and CCT modulator 1.
`N/C(=N\OC(=O)CC1CCCCC1)c1ccc(Cl)cc1` gave aSyn yeast inh -21%, TDP43 rescue inconclusive, Anesthetic bind -9%, Mito fusion yeast 3%, Akt phos inh inactive and CCT modulator -1.
`O=c1ccc(-c2ccccc2)nn1Cc1ccccc1` gave aSyn yeast inh -1%, TDP43 rescue 22µM*, Akt phos inh inactive and CCT modulator -6.
Screening COc1ccccc1NC(=O)c1nc(SCc2ccccc2F)ncc1Cl returned aSyn yeast inh 0%.
For CCOc1ccc(/C=N/NC(=O)c2nnn(-c3nonc3N)c2-c2ccc(OCC)cc2)cc1 the results were aSyn yeast inh 0%, TDP43 rescue -2%, Anesthetic bind -16%, Mito fusion yeast -3%, Akt phos inh inactive and CCT modulator -3.
O=C(O)c1cccnc1Nc1cccc(C(F)(F)F)c1 was read as aSyn yeast inh -91%, TDP43 rescue 1%, Anesthetic bind 6%, Mito fusion yeast 18µM*!, Akt phos inh inactive and CCT modulator -2.
For O=C(O)CN(CC(=O)O)c1ccccc1OCCOc1ccccc1N(CC(=O)O)CC(=O)O the results were Anesthetic bind -7%.
`CCc1ccc(C(=O)c2cn(Cc3ccccc3)c3cc(OC)c(OC)cc3c2=O)cc1` gave TDP43 rescue 22% and Anesthetic bind inconclusive.
For Cc1cc(Oc2ccc(N)cn2)cc(C)c1Cl the results were aSyn yeast inh 9%, TDP43 rescue 1%[1.82 µM], Anesthetic bind 0%, Mito fusion yeast 3%, Akt phos inh inactive and CCT modulator 2.
Screening O=C(c1cc2ccccc2oc1=O)N1CCN(Cc2ccc3c(c2)OCO3)CC1 returned aSyn yeast inh 1%, TDP43 rescue 13%, Anesthetic bind -4%, Mito fusion yeast -1%, Akt phos inh inactive and CCT modulator -1.
`COc1ccc2c(c1OC)C(=O)N1c3ccccc3C(=O)N(Cc3ccco3)C21` (stereo not drawn) gave aSyn yeast inh -1%.
Screening Cc1nn(Cc2ccccc2)c(C)c1NC(=O)CSc1nc(C2CC2)nc2c1cnn2-c1ccccc1 returned aSyn yeast inh 0%, TDP43 rescue 6%, Anesthetic bind 12%, Mito fusion yeast -7%, Akt phos inh -114%* and CCT modulator -1.
`Cn1c2nc3ccccc3c-2nc2ccccc21` gave aSyn yeast inh 16µM*, TDP43 rescue 20%, Akt phos inh inactive and CCT modulator 0.
`CCOc1cc(/C=N/NC(=O)COc2ccc(Cl)cc2)ccc1OS(=O)(=O)c1ccccc1` gave aSyn yeast inh 24%, TDP43 rescue 13%, Anesthetic bind inconclusive, Mito fusion yeast 13µM*, Akt phos inh inactive and CCT modulator 0.
`CCOC(=O)N1CCN(/[N+]([O-])=N/Oc2ccc([N+](=O)[O-])cc2[N+](=O)[O-])CC1C` (stereo not drawn) gave Anesthetic bind -8%.
CC(NC(=O)CN(c1ccc(Cl)cc1Cl)S(=O)(=O)c1ccccc1)c1ccccc1 (stereo not drawn) was read as TDP43 rescue 19% and Anesthetic bind 12%.
`Cc1nc(N2CCC(C)CC2)c2c(C)c(C(=O)Nc3ccc4c(c3)OCCO4)sc2n1` gave aSyn yeast inh 3%, TDP43 rescue 7.1µM*, Anesthetic bind -3%, Mito fusion yeast 24% and CCT modulator 1.
For Cc1ccc(C)c(N2CCN(C(=O)CCS(=O)(=O)c3cc(Br)cc4c3N(C(=O)C3CC3)CC4)CC2)c1 the results were TDP43 rescue 1% and Anesthetic bind -1%.
For Cc1cc(C)c2sc(N3CCN(C(=O)C4CC4)CC3)nc2c1 the results were TDP43 rescue 13µM* and Anesthetic bind -14%.
For CN(C)c1nc2c(Br)c(Br)c(Br)c(Br)c2[nH]1 the results were aSyn yeast inh -16% and Mito fusion yeast 4.1µM*.
For COc1ccc(-c2cn3nc(N4CCCC(C(=O)NCc5ccc(Cl)cc5)C4)sc3n2)cc1 (stereo not drawn) the results were TDP43 rescue 16%[9.22 µM] and Anesthetic bind 0%.
For CCOC(=O)C1=NNC(C(=O)c2ccc(C)cc2)C1c1ccc(OC)cc1 (stereo not drawn) the results were aSyn yeast inh 2%, TDP43 rescue 20µM*, Anesthetic bind inconclusive, Mito fusion yeast 3%, Akt phos inh inactive and CCT modulator 3.
